Screens from PubChem.
This is a sample that favours compounds with a hit; in the whole collection about 3.1% have one here.
HSP90 inh = inhibitors of HSP90 luciferase refolding in rabbit reticulocyte lysate. luciferase refolding luminescence, 3 h. inhibition, % at 5.6 µM. 0.91% of 290,000 active. AID 1789;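 active = inhibition above the screen-wide mean plus 3 SD, computed separately per campaign, cut at about 16% in these data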;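 note: 0% = DMSO wells and 100% = 60 µM geldanamycin wells; inhibitors lower the luminescence because luciferase stays unfolded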
HIF activator = HIF pathway transcriptional activation. U2OS HRE-luciferase reporter, luminescence; normalized: DMSO 0%, desferrioxamine 100%. activation, % at 7.5 µM (by protocol). 0.32% of 300,000 active;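 active = mean activation of at least 10% of the iron chelator positive control signal, with at least half of replicates also reaching 10%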
HSF-1 act = increases HSF-1 driven luciferase reporter signal; NIH3T3-HGL HSF-1 luciferase reporter, MG132, 8 h; 100% = twice DMSO control signal; activation, % at 9 µM; 1.7% of 300,000 active;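 active = mean replicate activation of at least 50% with a set share of replicates each reaching 50%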;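 note: 0% = median of the neutral control wells and 100% = twice that signal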
ARNT-TACC3 inh = disrupts binding between human ARNT and TACC3; Q9Y6A5; AlphaScreen His-ARNT PAS-B/GST-TACC3 binding, luminescence; TACC3 fragment carries E629A point mutation; inhibition, % at 9.99 µM; 0.66% of 390,000 active;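 active = mean inhibition of replicates at least 50% and at least half of replicates each reaching 50%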;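 note: 0% = complete ARNT plus TACC3 wells and 100% = ARNT alone without TACC3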
HSF1 inh = HSF1 inhibition | NIH3T3-HGL HSE-luciferase, MG132-induced, luminescence 8 h; hits give low values | 0.77% of 300,000 active | activity change, negative = inhibition, % at 7.5 µM (by protocol);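 active = more than half of replicate wells show activity change below -50%, luminescence cut by over half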;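 note: luciferase reports HSF-1 transcriptional activity via heat shock element; 0% = median of DMSO wells and -100% = zero luminescence signal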
* = called active by the depositor; . = no result shown.

SMILES | HSP90 inh | HIF activator | HSF-1 act | ARNT-TACC3 inh | HSF1 inh
O=C(c1ccc2nc(N3CCOCC3)sc2c1)N1CCCC1 | -3 | 0 | 8 | 9 | 5
Cc1ccc(S(=O)(=O)N(C)C[C@H]2OCCCC[C@H](C)Oc3ccc(NC(=O)NC(C)C)cc3C(=O)N([C@@H](C)CO)C[C@@H]2C)cc1 | . | . | . | 2 | .
CCCN1C[C@@H](C)[C@@H](OC)CN(C)C(=O)c2cc(NC(=O)C3CC3)ccc2OC[C@H]1C | . | . | . | -8 | .
O=C(NNc1cccc(Cl)n1)Nc1ccc(Cl)cc1 | -11 | 1 | 77* | 3 | 33
COc1cc(Cl)ccc1OCc1cc(C(=O)NC(C)Cc2cnccn2)no1 (stereo not drawn) | -3 | 2 | 59* | 1 | 38
COc1cc(NS(=O)(=O)c2ccc(NC(=O)/C=C/C(=O)O)cc2)nc(OC)n1 | 0 | -18 | -75 | -2 | -72*
CN(C)c1ccc(-n2cccc2/C=C/[N+](=O)[O-])cc1 | 9 | 1 | 95* | 8 | 68
O=C(O)C[C@H]1CC[C@H](NC(=O)Nc2ccccc2)[C@H](CO)O1 | . | . | . | -29 | .
O=C(COC(=O)c1ccc(O)cc1O)Nc1ccc(Cl)cn1 | 1 | 0 | 16 | -15 | 6
C[C@H](CO)N1C[C@H](C)[C@@H](CN(C)S(=O)(=O)c2ccccc2)OCCCC[C@H](C)Oc2ccc(NS(=O)(=O)c3ccc(F)cc3)cc2C1=O | . | . | . | -5 | .
COc1ccc(-c2coc3cc4oc(=O)c(CC(=O)O)c(C)c4cc23)cc1 | 2 | -2 | 71* | -25 | 21
COc1ccc(CN2C(=O)c3cccnc3C2=O)cc1S(=O)(=O)NCc1ccccc1 | -4 | 0 | -1 | 48* | -3
CC(=O)Nc1nc(-c2ccc3ccccc3c2)cs1 | 3 | 3 | 87* | -1 | 43
CCN1CCN(c2nc(-c3ccccn3)nc3ccccc23)CC1 | -1 | 0 | -8 | 46* | -6
O=C(NCCc1csc(-c2ccccc2)n1)c1c(F)cccc1Cl | -3 | 0 | 16 | . | 4
O=C(Nc1ccccc1)N1C[C@H]2[C@@H](c3ccccc31)[C@H](CO)N2Cc1ccccc1 | . | . | . | -6 | .
C[C@@H]1CN([C@H](C)CO)S(=O)(=O)c2ccc(-c3cccnc3)cc2O[C@@H]1CN(C)C(=O)NC1CCCCC1 | . | . | . | -7 | .
Cc1cccc(-n2cnc3c(c2=O)c2nc4ccccc4nc2n3Cc2ccco2)c1 | . | 2 | 104* | 8 | 101
CS(=O)(=O)N1[C@@H]2Cn3c(ccc(-c4ccc(F)cc4)c3=O)[C@H]1[C@@H](C(=O)N1CCOCC1)[C@@H]2CO | . | . | . | -10 | .
C#Cc1ccc([C@@H]2C=C(C(=O)Nc3ccccc3)O[C@H](OCc3ccc(CO)cc3)C2)cc1 | . | . | . | -12 | .
Cc1ccc(S(=O)(=O)N(CC(=O)N2CCc3ccccc3C2)c2ccc(Cl)c(Cl)c2)cc1 | -1 | 0 | -91 | 1 | -88*
Cc1cc2cc3c(cc2nc1SCC(=O)N1c2ccccc2CC1C)OCO3 (stereo not drawn) | 17* | 0 | 14 | 0 | -1
COc1ccc(/C=C/C(=O)c2ccc(O)cc2)cc1CN1CCOCC1 | -1 | 0 | 35 | 12 | 23
O=C(Nc1ccccc1F)c1ccc(-c2cccc([N+](=O)[O-])c2)o1 | 2 | 3 | 51* | 4 | 25
COc1ccc(N=Nc2n(C)c3ccccc3[n+]2C)cc1 | 79* | 1 | -45 | . | -27
SMILES | HSP90 inh | HIF activator | HSF-1 act | ARNT-TACC3 inh | HSF1 inh
Cc1cccc(C)c1N1CCN(S(=O)(=O)c2ccc(F)cc2)CC1 | 0 | 0 | 55* | . | 14
C[C@H]1CCCCO[C@@H](CN(C)Cc2ccc(C(=O)O)cc2)[C@@H](C)CN([C@@H](C)CO)C(=O)c2cc(NC(=O)Nc3ccc(C(F)(F)F)cc3)ccc2O1 | . | . | . | 5 | .
CCCC#Cc1ccc2c(c1)O[C@@H](CN(C)Cc1ccc3c(c1)OCO3)[C@@H](C)CN([C@H](C)CO)S2(=O)=O | . | . | . | 15 | .
CCOc1ccc(N2C(=O)/C(=C\c3ccc(O)c(OC)c3)S(=O)(=O)C2c2cccc([N+](=O)[O-])c2)cc1 (stereo not drawn) | 2 | -1 | 112* | 9 | 50
COc1ccc(NC(=O)CCCn2c(=O)oc3ccccc32)cc1Cl | -1 | 0 | 62* | 7 | 38
OCCCNc1c2ccccc2nc2ccccc12 | 3 | 16* | 16 | -7 | 12
C[C@H](CO)N1C[C@H](C)[C@H](CN(C)S(=O)(=O)c2ccccc2)Oc2ccc(NS(=O)(=O)c3cn(C)cn3)cc2CC1=O | . | . | . | -7 | .
Nc1ccc(C(=O)Nc2nc3ccccc3s2)cc1 | 5 | . | 57* | -3 | 33
O=C(CCc1ccccc1)Nc1ccc2ccccc2n1 | -3 | 1 | 92* | -14 | 41
COc1ccc(Cl)cc1NC(=O)c1[nH]c(C)c(C(C)=O)c1C | -7 | 1 | -15 | 0 | -10
Cc1nc([N+](=O)[O-])c(Sc2nc3ccccc3n2C)n1Cc1ccccc1 | -1 | 0 | 79* | 12 | 53
CCCNS(=O)(=O)c1cc(CN2C(=O)c3cccnc3C2=O)ccc1OC | -3 | 1 | 4 | 20 | -8
O=C(c1ccncc1)N(Cc1cc2ccccc2[nH]c1=O)C1CCCCC1 | -3 | -1 | -3 | 0 | -2
COCC(=O)N1C[C@@H](C)[C@H](OC)CN(C)C(=O)c2ccc(NC(=O)c3cc(C)on3)cc2OC[C@@H]1C | . | . | . | -4 | .
O=C1CN(c2nc(-c3cccnc3)nc3sc4c(c23)CCCC4)CCN1 | -4 | 1 | -2 | 6 | -1
O=C([C@H]1[C@H](CO)[C@H]2Cn3c(ccc(-c4ccncc4)c3=O)[C@@H]1N2Cc1cccnc1)N1CCOCC1 | . | . | . | -12 | .
C[C@@H]1CN([C@@H](C)CO)C(=O)c2cc(NC(=O)C3CCCCC3)ccc2O[C@@H](C)CCCCO[C@@H]1CN(C)C(=O)c1ccncc1 | . | . | . | -8 | .
COc1ccc(C(=O)NC(=S)NNC(=O)c2cnccn2)cc1 | -1 | 2 | 5 | 59* | 7
Cc1ccc(C)c2[nH]c(=O)c(CN(CC3CCCO3)S(=O)(=O)c3ccc4c(c3)OCCO4)cc12 (stereo not drawn) | -2 | 0 | 14 | -14 | 4
Cc1cccc(NC(=O)CSc2nnc(NC(=O)CN3CCCCC3)s2)c1 | 2 | 0 | -9 | . | -5
O=C(CCc1nc2ccccc2c(=O)[nH]1)NCc1ccco1 | 3 | 0 | -71 | -3 | -65*
O=C1c2c(O)ccc(O)c2C(=O)c2c(NCCNCCO)ccc(NCCNCCO)c21 | . | . | . | 65* | .
COC(=O)C1=C(C)Nc2c(c(=O)n(C)c(=O)n2C)C1c1cccc(O)c1 (stereo not drawn) | -1 | 0 | -67 | -9 | -57*
Cc1nn(C(=O)c2cccnc2)c(C)c1Sc1ccccc1 | -4 | 103* | -7 | 2 | -4
